# Assay results reported in PMC8384837, “Expanding the binding specificity for RNA recognition by a PUF domain”.
# Biological target: PUM1 PUF domain R5-RSM (Homo sapiens, UniProt Q14671 828-1176, C1007R;R1008S;Q1011M)
# Experiment: yeast three-hybrid, YBZ-1, SC-Leu-His + 0.5 mM 3-AT, 4 days
# Conditions: tags: N-Gal4 AD-HA kept; label: inside an RPR1-promoter hybrid RNA with tandem MS2 sites; ssRNA
# Method in brief: (§1)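 Matching RNA elements and Pumilio-1 PUF domain libraries, randomized at the three base-contacting residues of every repeat, were co-expressed from a centromeric plasmid in strain YBZ-1 (LexA–MS2 coat fusion, HIS3 reporter). The repeat regions were PCR-amplified and Illumina-sequenced from cells grown four days on SC-Leu (input) or SC-Leu-His + 0.5 mM 3-AT (selection). The interaction score is the log change in variant frequency from input to selection. It is computed in log2, with a pseudocount of 1 for absent variants.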
row,Sequence,binding signal
1,GGCUAGAACUAGUGGAUCCCCCGGCGCCCGGCGGCUCGAGCCCGGGUAAGUGUGAAUAGUCUGCAUGCCGCCGGGCGCCAUGCCUGCAGGUCGACUCUAGAAAACAUG,0.3 log2 enrichment (interaction score)
2,GGCUAGAACUAGUGGAUCCCCCGGCGCCCGGCGGCUCGAGCCCGGGUAAGUGUCAAUAGUCUGCAUGCCGCCGGGCGCCAUGCCUGCAGGUCGACUCUAGAAAACAUG,3.66 log2 enrichment (interaction score)
3,GGCUAGAACUAGUGGAUCCCCCGGCGCCCGGCGGCUCGAGCCCGGGUAAGUGUAAAUAGUCUGCAUGCCGCCGGGCGCCAUGCCUGCAGGUCGACUCUAGAAAACAUG,1.04 log2 enrichment (interaction score)

# Biological target: PUM1 PUF domain R3-MRG (Homo sapiens, UniProt Q14671 828-1176, C935M;Q939G)
# Experiment: as above
# Conditions: tags: N-Gal4 AD-HA kept; label: inside an RPR1-promoter hybrid RNA with tandem MS2 sites; ssRNA
# Method in brief: as §1
row,Sequence,binding signal
1,GGCUAGAACUAGUGGAUCCCCCGGCGCCCGGCGGCUCGAGCCCGGGUAAGUGUAAUUAGUCUGCAUGCCGCCGGGCGCCAUGCCUGCAGGUCGACUCUAGAAAACAUG,2.8 log2 enrichment (interaction score)
2,GGCUAGAACUAGUGGAUCCCCCGGCGCCCGGCGGCUCGAGCCCGGGUAAGUGUAAGUAGUCUGCAUGCCGCCGGGCGCCAUGCCUGCAGGUCGACUCUAGAAAACAUG,5.6 log2 enrichment (interaction score)
3,GGCUAGAACUAGUGGAUCCCCCGGCGCCCGGCGGCUCGAGCCCGGGUAAGUGUAAAUAGUCUGCAUGCCGCCGGGCGCCAUGCCUGCAGGUCGACUCUAGAAAACAUG,0.61 log2 enrichment (interaction score)
